According to ChEMBL document CHEMBL1961873, “Compounds: GSK PKIS; Assays: Nanosyn kinase panel” (2012):

Key:
[1] = biological target: Mast/stem cell growth factor receptor Kit (Homo sapiens) (UniProt P10721); conditions: at 1 µM
[2] = test system: Mast/stem cell growth factor receptor Kit (Homo sapiens), P10721 [D816V]; conditions: at 0.1 µM
[3] = test system: Mast/stem cell growth factor receptor Kit (Homo sapiens), P10721 [D816V]; conditions: at 1 µM
[4] = test system: Mast/stem cell growth factor receptor Kit (Homo sapiens), P10721 [T670I]; conditions: at 0.1 µM
[5] = test system: Mast/stem cell growth factor receptor Kit (Homo sapiens), P10721 [T670I]; conditions: at 1 µM
[6] = test system: Mast/stem cell growth factor receptor Kit (Homo sapiens), P10721 [V560G]; conditions: at 0.1 µM
[7] = test system: Mast/stem cell growth factor receptor Kit (Homo sapiens), P10721 [V560G]; conditions: at 1 µM
[8] = biological target: Tyrosine-protein kinase Lck (Homo sapiens) (UniProt P06239); conditions: at 0.1 µM
[9] = biological target: Tyrosine-protein kinase Lck (Homo sapiens) (UniProt P06239); conditions: at 1 µM
[10] = biological target: Leukocyte tyrosine kinase receptor (Homo sapiens) (UniProt P29376); conditions: at 0.1 µM
Chain of Leukocyte tyrosine kinase receptor (Homo sapiens) (P29376 whole entry): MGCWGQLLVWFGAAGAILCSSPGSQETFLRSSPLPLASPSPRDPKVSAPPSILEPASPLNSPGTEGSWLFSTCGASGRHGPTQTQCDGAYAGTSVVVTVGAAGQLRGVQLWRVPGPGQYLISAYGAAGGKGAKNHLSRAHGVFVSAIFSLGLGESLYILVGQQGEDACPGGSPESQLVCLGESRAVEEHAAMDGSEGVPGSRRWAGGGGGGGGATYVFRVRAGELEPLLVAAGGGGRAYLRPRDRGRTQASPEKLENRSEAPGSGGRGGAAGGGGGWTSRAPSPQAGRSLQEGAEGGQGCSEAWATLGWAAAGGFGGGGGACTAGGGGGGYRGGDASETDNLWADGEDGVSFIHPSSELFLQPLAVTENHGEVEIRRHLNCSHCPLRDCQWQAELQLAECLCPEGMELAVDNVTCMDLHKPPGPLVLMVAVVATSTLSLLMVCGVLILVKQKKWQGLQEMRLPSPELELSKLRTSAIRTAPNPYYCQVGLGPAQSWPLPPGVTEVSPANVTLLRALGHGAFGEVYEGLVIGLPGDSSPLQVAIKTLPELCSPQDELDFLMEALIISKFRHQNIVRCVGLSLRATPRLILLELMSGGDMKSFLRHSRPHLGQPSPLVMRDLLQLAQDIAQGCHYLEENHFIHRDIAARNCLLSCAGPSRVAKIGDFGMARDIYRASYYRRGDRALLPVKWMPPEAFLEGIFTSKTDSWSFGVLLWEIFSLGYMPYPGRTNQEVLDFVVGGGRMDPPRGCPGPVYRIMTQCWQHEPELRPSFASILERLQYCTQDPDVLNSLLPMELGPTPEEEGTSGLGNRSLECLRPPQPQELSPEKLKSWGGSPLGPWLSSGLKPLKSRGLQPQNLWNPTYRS

Chain of Mast/stem cell growth factor receptor Kit (Homo sapiens), P10721 [D816V] (P10721 whole entry D816V): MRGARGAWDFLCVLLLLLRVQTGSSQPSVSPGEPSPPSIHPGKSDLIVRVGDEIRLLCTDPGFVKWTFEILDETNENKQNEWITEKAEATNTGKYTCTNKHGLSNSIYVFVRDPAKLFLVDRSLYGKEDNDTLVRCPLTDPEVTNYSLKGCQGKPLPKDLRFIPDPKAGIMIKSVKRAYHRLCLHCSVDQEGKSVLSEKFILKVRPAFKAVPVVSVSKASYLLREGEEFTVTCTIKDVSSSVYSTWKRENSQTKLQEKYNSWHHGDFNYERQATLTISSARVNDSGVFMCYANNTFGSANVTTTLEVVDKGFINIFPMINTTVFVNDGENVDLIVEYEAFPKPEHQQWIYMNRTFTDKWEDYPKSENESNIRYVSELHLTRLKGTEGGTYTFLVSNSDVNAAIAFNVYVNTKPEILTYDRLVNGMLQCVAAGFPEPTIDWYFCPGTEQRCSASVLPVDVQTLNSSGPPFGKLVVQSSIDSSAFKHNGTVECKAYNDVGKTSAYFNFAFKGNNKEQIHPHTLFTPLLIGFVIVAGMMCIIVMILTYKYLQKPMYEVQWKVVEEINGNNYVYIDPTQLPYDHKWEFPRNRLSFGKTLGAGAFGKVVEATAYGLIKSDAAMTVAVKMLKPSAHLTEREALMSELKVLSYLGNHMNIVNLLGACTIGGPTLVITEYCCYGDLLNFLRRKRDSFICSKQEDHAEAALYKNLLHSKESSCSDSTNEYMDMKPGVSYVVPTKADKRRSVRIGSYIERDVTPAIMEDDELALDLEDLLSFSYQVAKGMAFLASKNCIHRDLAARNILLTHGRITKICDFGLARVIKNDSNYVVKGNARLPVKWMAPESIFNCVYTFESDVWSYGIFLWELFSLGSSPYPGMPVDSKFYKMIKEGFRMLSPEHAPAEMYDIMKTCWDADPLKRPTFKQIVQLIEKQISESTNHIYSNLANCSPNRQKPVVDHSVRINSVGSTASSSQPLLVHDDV
Chain of Mast/stem cell growth factor receptor Kit (Homo sapiens), P10721 [T670I] (P10721 whole entry T670I): as the sequence (P10721 whole entry D816V) above, with T670I, V816D counted along it
Chain of Mast/stem cell growth factor receptor Kit (Homo sapiens) (P10721 whole entry): as the sequence (P10721 whole entry D816V) above, with V816D counted along it
Chain of Mast/stem cell growth factor receptor Kit (Homo sapiens), P10721 [V560G] (P10721 whole entry V560G): as the sequence (P10721 whole entry D816V) above, with V560G, V816D counted along it
Chain of Tyrosine-protein kinase Lck (Homo sapiens) (P06239 2-509 limits assumed): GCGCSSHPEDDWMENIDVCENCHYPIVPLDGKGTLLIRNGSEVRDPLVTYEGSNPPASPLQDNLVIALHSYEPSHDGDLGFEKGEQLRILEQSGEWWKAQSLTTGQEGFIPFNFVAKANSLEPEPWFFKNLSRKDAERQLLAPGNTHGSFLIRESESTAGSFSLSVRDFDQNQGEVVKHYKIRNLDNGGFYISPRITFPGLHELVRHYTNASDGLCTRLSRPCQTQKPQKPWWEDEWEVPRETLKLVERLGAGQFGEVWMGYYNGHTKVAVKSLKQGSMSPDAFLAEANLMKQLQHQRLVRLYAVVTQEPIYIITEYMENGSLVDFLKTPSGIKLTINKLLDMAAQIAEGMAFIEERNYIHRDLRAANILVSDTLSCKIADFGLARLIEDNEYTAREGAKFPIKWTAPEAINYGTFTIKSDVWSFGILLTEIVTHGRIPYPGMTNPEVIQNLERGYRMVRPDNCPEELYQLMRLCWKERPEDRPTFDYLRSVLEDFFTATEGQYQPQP

| Structure (SMILES) | inhibition [1] [%] | inhibition [2] [%] | inhibition [3] [%] | inhibition [4] [%] | inhibition [5] [%] | inhibition [6] [%] | inhibition [7] [%] | inhibition [8] [%] | inhibition [9] [%] | inhibition [10] [%] |
| --- | --- | --- | --- | --- | --- | --- | --- | --- | --- | --- |
| O=C(NCC1CC1)c1ccc(-c2cccc(C(=O)NC3CC3)c2)cc1 | 3.45 | 2.24 | -0.44 | 3.77 | -2.45 | 3.49 | 5.84 | 1.74 | 4.51 | 1.6 |
| O=C1Nc2ccc(I)cc2C1=Cc1cc(Br)c(O)c(Br)c1 | 18.4 | 2.74 | 2.13 | -0.52 | 4.39 | -4.29 | -1.08 | 3.11 | 3.54 | 4.82 |
| c1ccc(-c2n[nH]cc2-c2ccnc(-c3ccc(OCCN4CCOCC4)cc3)c2)nc1 | 2.31 | -0.77 | 8.41 | -3 | -2.32 | 7.8 | 10.4 | 1.7 | 9.5 | -0.05 |
| NC(=O)c1cc(-c2ccc(F)cc2)cc(-c2ccncc2)c1N | 46.7 | 2.24 | 4.8 | 4.07 | 8.15 | -2.86 | 1.74 | 2.03 | 7.42 | 3.88 |
| NS(=O)(=O)c1ccc(N/N=C2\C(=O)Nc3ccc(-c4cnco4)cc32)cc1 | 42.2 | 0.65 | 5.47 | 1.64 | 10.7 | 0.82 | 3.19 | -1.05 | 4.4 | 1.24 |
| CS(=O)(=O)CCNCc1cc(-c2cc3c(Nc4ccc(OCc5cccc(F)c5)c(Cl)c4)ncnc3s2)cs1 | 8.47 | 2.03 | 6.26 | 2.2 | 5.07 | -1.18 | 0.47 | 2.76 | 4.18 | 6.05 |
| Cc1ccc(C(=O)NC2CCC2)cc1-c1ccc(C(=O)NCC2CC2)cc1 | 2.43 | 1.7 | 1.73 | 2.13 | -0.64 | -2.14 | 2.11 | 1.6 | 2.51 | 2.34 |
| COC(=O)Nc1nc2ccc(Sc3ccc(NC(=O)Nc4cc(C(F)(F)F)ccc4F)cc3)cc2[nH]1 | 43.9 | -2.14 | 5.31 | -0.05 | 30 | 2.79 | 27.3 | 5.45 | 34.7 | -0.1 |
| O=C1NC(=O)C(c2cccc(Cl)c2)=C1Nc1ccc(Cl)c(C(=O)O)c1 | 5.28 | 1.8 | 5.8 | 2.83 | 4.22 | 1 | 6.94 | 1.82 | 0.84 | 2.51 |
| NC(=O)Cc1ccccc1Oc1nccc(-c2c(-c3ccc(F)cc3)ncn2C2CCNCC2)n1 | 0.35 | 0.95 | -1.59 | -0.35 | -1.27 | 0.54 | -3.43 | 1.45 | 1.06 | 3.35 |
| Fc1ccc(-c2nc3n(c2-c2ccncc2)CCS3)cc1 | 2.15 | 4.1 | 1.39 | 2.38 | 2.22 | 0.09 | -0.72 | -2.03 | 1.29 | 1.98 |
| NS(=O)(=O)c1ccc(N/N=C2\C(=O)Nc3ccc(C(=O)NCCCn4ccnc4)cc32)cc1 | 9.5 | 6.28 | 9.36 | 3.5 | 5.57 | -1.18 | 1.2 | 1.53 | 7.02 | 5.17 |
| COc1ccc2cc(-c3c(-c4ccncc4)nc(-c4ccc([S+](C)[O-])cc4C)n3C)ccc2c1 (stereo not given) | 4.45 | -3.23 | -3.08 | 0.48 | 0.67 | 4.53 | -0.3 | 0.43 | 8.73 | 0.03 |
| O=C(Nc1n[nH]c2cc(-c3ccccc3)ccc12)C1CC1 | 7.38 | 3.94 | 8.12 | 4.34 | 4.01 | 1.4 | 3.87 | 2.21 | 6.66 | 3.88 |
| NS(=O)(=O)c1ccc(Nc2cc(-c3ccc(O)c(F)c3)n[nH]2)cc1 | 86.4 | -3.97 | -1.47 | -0.5 | 20.2 | 8.78 | 55.9 | -0.68 | 7.91 | -0.58 |
| CCc1cccc(CC)c1/C=C/c1cncc(C(=O)NC)c1 | 0.22 | 2.9 | 0.24 | 1.07 | 2.14 | -2.51 | 4.63 | 3.18 | 4.94 | 1.51 |
| C/C(Nc1ccc(S(N)(=O)=O)cc1)=C1/C(=O)Nc2ccccc21 | 90.9 | -0.26 | -1.16 | 21 | 82.5 | 3.94 | 22.4 | -1.24 | 4.22 | 1.12 |
| CCS(=O)(=O)c1ccc(OC)c(Nc2ncc(-c3cccc(-c4ccccc4F)c3)o2)c1 | 90.9 | -0.16 | 6.62 | 2.77 | 19.6 | 4.79 | 19.7 | 9.89 | 55.8 | 1.34 |
| C#Cc1cccc(Nc2ncnc3ccc(OCCCCNCCS(C)(=O)=O)cc23)c1 | 7.12 | 5.01 | 8.8 | 1.97 | 9.5 | -0.82 | 4.36 | 0.24 | 13.5 | 5.05 |
| Clc1ccc(CNc2nccc(-c3cnn4ncccc34)n2)cc1 | 19.4 | 0.92 | 5.08 | 1.59 | 6.47 | 3.83 | 7.92 | 2.31 | 2.46 | 0.55 |
| COc1cc(C)c(N(C)C(=O)CN(C)C)cc1Nc1nc(Nc2cccc(F)c2C(N)=O)c2cc[nH]c2n1 | -0.73 | -0.92 | 0.99 | -0.51 | -1.63 | -1.08 | -3.38 | -3.07 | -1.56 | 11.7 |
| CN1CCN(CCCNc2nc3ccc(Oc4ccc(NC(=O)Nc5cc(C(F)(F)F)ccc5F)cc4)cc3[nH]2)CC1 | 91.9 | -2.19 | 0.02 | 11.5 | 70.1 | 31.6 | 76.6 | -1.91 | 7.95 | -0.24 |
| CN(C)CCCNc1nccc(-c2c(-c3ccc(F)cc3)nn3cc(C(F)(F)F)ccc23)n1 | 2.1 | 1.94 | -0.31 | 0.09 | 0.14 | 6.47 | 4.04 | -2.05 | 3.17 | 1.9 |
| O=C(Nc1n[nH]c2cc(-c3cc(F)ccc3F)ccc12)C1CC1 | 7.05 | 1.5 | 3.88 | 2.63 | 3.43 | 1.22 | 1.15 | 1.37 | 6.57 | 6.64 |
| COc1cc2ncn(-c3cc(OCc4cccs4)c(C(N)=O)s3)c2cc1OC | 11.7 | -0.06 | 3.94 | 1.45 | 7.04 | 1.25 | 4.05 | -0.61 | 13.8 | 1.76 |
| Fc1ccc(-c2ncn(C3CCNCC3)c2-c2ccnc(Oc3ccc(Oc4ccccc4)cc3)n2)cc1 | 6.51 | 2.38 | 2.59 | 1.59 | 1.82 | -2.65 | -3.42 | 4.01 | 4.76 | 3.78 |
| N#Cc1ccc(Oc2nccc(-c3c(-c4ccc(F)cc4)ncn3C3CCNCC3)n2)cc1 | 6.19 | 2.91 | 2.36 | 3.26 | 4.72 | -0.39 | -1.19 | 3.86 | 6.11 | 4.74 |
| Fc1ccc(-c2ncn(CCCN3CCOCC3)c2-c2ccncc2)cc1 | -0.81 | 0.65 | -1.66 | -0.29 | -2.16 | 2.57 | 0.03 | 0.17 | 3.45 | 0.08 |
| CN(c1ccc(NC(=O)Nc2c(Cl)cccc2Cl)cc1)c1ccnc(Nc2cccc(CS(C)(=O)=O)c2)n1 | 95.9 | -0.59 | 2.33 | 12.3 | 35.9 | 71.3 | 81.5 | 45.5 | 61.2 | 0.54 |
